Reference: PubChem BioAssay (NCATS)
Where “and” joins values, the source holds several entries; their conditions need not be identical. Equal entries are not always repeated. Inconclusive results are not listed. Where a structure was tested more than once in an assay, its records may differ in their call. Calls of active or inactive are those of the source. Unless noted, calls follow the shape of the dose curve; as a rule, active = well fitted curve in the direction sought with a large enough effect; inconclusive = small, poorly fitted or top-dose-only effect, or another doubt; inactive = no such curve, though single readings can be large; an effect the other way counts as inactive or inconclusive.

Key:
[1] = qHTS Assay for Identifying Gametocytocidal Compounds (AID 743244);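 also: % is scaled to controls: 0 for no effect and ±100 for the full control effect; actives lower the fluorescent signal which means gametocytes are killed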; conditions: P. falciparum 3D7 stage III-V gametocytes, alamarBlue, 72 h; max response: stronger effect = lower value
Outline: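 Viability read-out was resazurin reduction (alamarBlue, 24 h) measured at Ex 525/Em 598 nm. Beforehand, late-stage (III-V) 3D7 P. falciparum gametocytes at 20,000 cells/well were incubated with compound 72 h at 37C under 5% CO2.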

[2] = qHTS profiling of the MIPE4 collection as inhibitors of Plasmodium falciparum (3D7) proliferation (AID 743344; call rule not given here;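 also: scaled between DMSO vehicle wells and 0.29 µM artemisinin as full inhibition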); conditions: P. falciparum 3D7 in erythrocytes, SYBR Green DNA fluorescence, 72 h; at 28.5 µM (top of the series) unless noted
Outline: (§1)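 Erythrocytes infected with P. falciparum (0.3% parasitemia, 2.5% hematocrit) incubated with compounds 72 h at 37 C, 5% CO2. Lysis with saponin/Triton buffer containing SYBR Green I, overnight at room temperature in the dark; DNA fluorescence (485/535 nm) normalised to 0.29 uM artemisinin and DMSO.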

[3] = qHTS profiling of the MIPE4 collection as inhibitors of Plasmodium falciparum (DD2) proliferation (AID 743345; call rule not given here); conditions: P. falciparum Dd2 in erythrocytes, SYBR Green DNA, 72 h; at 28.5 µM (top of the series) unless noted
Outline: as §1

[4] = qHTS profiling of the MIPE4 collection as inhibitors of Plasmodium falciparum (DD2) proliferation (Rep 2) (AID 743346; call rule not given here); conditions: P. falciparum Dd2 in erythrocytes, SYBR Green DNA, 72 h; at 28.5 µM (top of the series) unless noted
Outline: as §1

[5] = qHTS profiling of the MIPE4 collection as inhibitors of Plasmodium falciparum (HB3) proliferation (AID 743347; call rule not given here;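 also: plate controls were DMSO vehicle wells for no effect and artemisinin wells for full effect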); conditions: P. falciparum HB3 in erythrocytes, SYBR Green DNA, 72 h; at 28.5 µM (top of the series) unless noted
Outline: as §1

[6] = High-throughput drug toxicity screening in the BPDCN cell line Cal-1 (AID 1224825; call rule not given here); conditions: Cal-1 BPDCN cell viability, qHTS; at 45.8 µM (top of the series) unless noted
Outline: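 Exponentially growing Cal-1 cells, 500 per well in phenol red-free RPMI with 10% FBS, were exposed to compounds for 48 h at 37 °C, 5% CO2. Viability was read by CellTiter-Glo luminescence and normalised to DMSO (100%) and 9.2 uM bortezomib (0%).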

[7] = qHTS assay for measurement of the activity of small molecule inhibitors on Zika virus induced Caspase-3 activity in human iPSC derived neural progenitor cells (hNPCs) (AID 1224857); also: nearly all actives have a fitted effect of over 65% in size; also: potency is read from the fitted curve at half-maximal effect
Outline: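 Percent inhibition of virus-induced caspase-3/7 luminescence (Caspase-Glo), scaled between uninfected cells and Zika-infected cells. hNPCs received compound 1 hr before ZIKV at 2 FFU/cell, with 6 hours infection at 37 C.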

[8] = qHTS assay for measurement of the activity of small molecule inhibitors on Zika virus induced Caspase-3 activity in human astrocytoma cells (AID 1224859);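 also: plate controls were ZIKV-infected untreated cells for no effect and uninfected cells for full effect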
Outline: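 Luminescent caspase-3/7 read-out (30 min reagent, room temperature) in human SNB-19 cells infected 6 h with ZIKV (2 FFU/cell) after 1 h compound pre-incubation; Data were normalised to uninfected and infected wells.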

[9] = qHTS assay for small molecule agonists of the antioxidant response element (ARE) signaling pathway measured by Nrf2-dependant transcriptional activity (AID 720636; active = well fitted curve in the direction sought with a large enough effect in the repeat runs; an effect the other way counts as inactive or inconclusive;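 also: HepG2 cells with an ARE-driven luciferase reporter; % of control where 0% means no effect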)
Outline: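 ONE-Glo luminescence, read 30 min after reagent addition at room temperature, reflected ARE reporter activity in HepG2 cells that had been incubated with compound for 16 hr at 37 C in 1% dialyzed FBS.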

[10] = qHTS assay for small molecule agonists of the antioxidant response element (ARE) signaling pathway measured by Nrf2-dependant transcriptional activity - cell viability counter screen (AID 720653; active = well fitted curve in the direction sought with a large enough effect in the repeat runs; an effect the other way counts as inactive or inconclusive; also: % is scaled to controls: 0 for no effect and ±100 for the full control effect); conditions: ARE-bla HepG2 viability, CellTiter-Glo ATP luminescence, 16 h; max response: stronger effect = lower value
Outline: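 ARE-bla HepG2 cells (2,000/well) rested 5 hrs at 37C/5% CO2, then exposed to compounds in DMSO for 16 hrs. Viability was read in the same wells as intracellular ATP by luminescence, 30 min at room temperature after reagent addition.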

[11] = qHTS assay for cell viability of HEK293 cells (AID 743288); conditions: ATP luminescence (CellTiter-Glo), 18 h; max response: stronger effect = lower value; also: % is scaled to controls: 0 for no effect and ±100 for the full control effect; nearly all actives have a fitted effect of over 50% in size
Outline: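 HEK293 parental, 2,000 cells/well; ≥5 h pre-incubation 37 C; pintool compound addition; 18 h, 37 C; CellTiter-Glo 30 min RT; luminescence read.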

[12] = qHTS assay for cell viability of the p53RE-bla HCT-116 cell line (AID 743292); also: % is scaled to controls: 0 for no effect and ±100 for the full control effect; nearly all actives have a fitted effect of over 55% in size
Outline: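 After plating at 4,000 cells per well and a 5 h rest at 37 C, HCT-116 cells carrying p53RE-bla received test chemicals in DMSO. Sixteen hours later at 37 C, CellTiter-Glo was added and luminescence recorded following 30 min at room temperature.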

SMILES	max response [1]	parasite growth, % of DMSO control [2]	parasite growth remaining, % of DMSO control (lower = more inhibition) [3]	parasite growth, % of control (lower = inhibition) [4]	growth, % of control [5]	viability (% of control) [6]	Potency [7]	Potency [8]	outcome [9]	max response [10]	max response [11]	Potency [12]
CN(C)CCc1c[nH]c2ccc(CS(=O)(=O)N3CCCC3)cc12	1.18% (inactive)	94.3%	92.8%	86.7%	70.4%	93.3%	inactive	inactive	–	–	–	–
O=c1oc2c(O)c(O)cc3c(=O)oc4c(O)c(O)cc1c4c23	10.2% (inactive)	4.91%	7.22%	5.89%	6.72%	131%	inactive	–	–	–	–	–
CCn1cc(C(=O)O)c(=O)c2cc(F)c(N3CCNCC3)nc21	–	35.6%	56.4%	53.9%	56.4%	114%	inactive	inactive	–	–	–	–
CS(=O)(=O)c1ccc([C@@H](O)[C@@H](CO)NC(=O)C(Cl)Cl)cc1	8.86% (inactive)	40.4%	51.5%	55.8%	56.8%	86.4%	inactive	inactive	–	–	–	–
CC(=O)CC(c1ccccc1)c1c(O)c2ccccc2oc1=O (configuration not stated)	–	–	–	–	–	60.3%	inactive and 23.5 µM (active)	inactive	inactive	12% (inactive)	0.884% (inactive)	inactive
C[C@@H]1C[C@H]2[C@@H]3CCC4=CC(=O)C=C[C@]4(C)[C@@]3(Cl)[C@@H](O)C[C@]2(C)[C@@]1(OC(=O)c1ccco1)C(=O)CCl	3.64% (inactive)	5.2%	7.88%	10.6%	6.95%	6.87%	inactive	inactive	–	–	–	–
CCOC(=O)[C@H](CCc1ccccc1)N[C@H]1CS[C@H](c2cccs2)CN(CC(=O)O)C1=O	3.7% (inactive)	5.73%	58.9%	6.49%	6.02%	14%	inactive	–	–	–	–	–
